“And” between values parts separate entries of the source, which are not always exact repeats. Equal values may be shown once. The source made the active and inactive calls.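 The calls were made as follows, unless noted: active = z-score of at least 1.8 in each of two replicates, scored against plate mean and spread of sample wells; inactive = the rest.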
How the values were obtained:
[1] = molecular target: NAD(+) hydrolase SARM1 (Homo sapiens) (UniProt Q6SZW1); experiment: blocking NAD cleavage by SARM1 SAM-TIR – cell lysate, NAD-Glo luminescence (AID 1508614;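 active = compound whose remaining NAD level is above about 45 nM, limit read from the data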;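 also: higher remaining NAD means stronger inhibition of SARM1 NADase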); details: SAM-TIR HEK293T lysate NADase, at 1 µM, stronger effect = higher value
Sequence of NAD(+) hydrolase SARM1 (Homo sapiens) (Q6SZW1 whole entry, looked up, the tested form may be a part): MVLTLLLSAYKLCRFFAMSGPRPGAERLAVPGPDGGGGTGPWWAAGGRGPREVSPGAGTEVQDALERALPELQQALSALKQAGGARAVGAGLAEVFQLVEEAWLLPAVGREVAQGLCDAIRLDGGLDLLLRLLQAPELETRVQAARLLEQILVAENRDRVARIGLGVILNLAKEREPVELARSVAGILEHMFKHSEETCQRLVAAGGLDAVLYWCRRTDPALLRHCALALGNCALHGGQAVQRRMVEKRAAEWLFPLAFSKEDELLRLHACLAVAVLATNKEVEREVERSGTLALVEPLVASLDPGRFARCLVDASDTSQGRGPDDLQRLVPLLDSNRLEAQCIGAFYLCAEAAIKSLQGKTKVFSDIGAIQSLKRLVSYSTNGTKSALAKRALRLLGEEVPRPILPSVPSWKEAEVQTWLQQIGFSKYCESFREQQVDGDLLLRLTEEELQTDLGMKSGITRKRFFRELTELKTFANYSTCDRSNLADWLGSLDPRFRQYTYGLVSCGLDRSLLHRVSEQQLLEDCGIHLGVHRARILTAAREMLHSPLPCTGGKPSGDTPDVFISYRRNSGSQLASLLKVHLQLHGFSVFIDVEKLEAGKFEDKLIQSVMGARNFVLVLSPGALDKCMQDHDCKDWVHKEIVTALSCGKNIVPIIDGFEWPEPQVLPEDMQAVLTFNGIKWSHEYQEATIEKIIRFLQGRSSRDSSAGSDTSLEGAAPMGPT

[2] = molecular target: Mitogen-activated protein kinase 7 (Homo sapiens) (UniProt Q13164); experiment: Gal4-ERK5 driven luciferase induction – cell-based, HTS, primary screen (AID 1508626;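 active = luciferase signal above three times the same-plate solvent-only control wells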;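 also: luciferase driven by Gal4-ERK5 fusion binding five Gal4 sites before minimal TATA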); details: HeLa Gal4-ERK5 transactivation, 18 h, at 5 µM, stronger effect = higher value
Sequence of Mitogen-activated protein kinase 7 (Homo sapiens) (Q13164 whole entry, looked up, the tested form may be a part): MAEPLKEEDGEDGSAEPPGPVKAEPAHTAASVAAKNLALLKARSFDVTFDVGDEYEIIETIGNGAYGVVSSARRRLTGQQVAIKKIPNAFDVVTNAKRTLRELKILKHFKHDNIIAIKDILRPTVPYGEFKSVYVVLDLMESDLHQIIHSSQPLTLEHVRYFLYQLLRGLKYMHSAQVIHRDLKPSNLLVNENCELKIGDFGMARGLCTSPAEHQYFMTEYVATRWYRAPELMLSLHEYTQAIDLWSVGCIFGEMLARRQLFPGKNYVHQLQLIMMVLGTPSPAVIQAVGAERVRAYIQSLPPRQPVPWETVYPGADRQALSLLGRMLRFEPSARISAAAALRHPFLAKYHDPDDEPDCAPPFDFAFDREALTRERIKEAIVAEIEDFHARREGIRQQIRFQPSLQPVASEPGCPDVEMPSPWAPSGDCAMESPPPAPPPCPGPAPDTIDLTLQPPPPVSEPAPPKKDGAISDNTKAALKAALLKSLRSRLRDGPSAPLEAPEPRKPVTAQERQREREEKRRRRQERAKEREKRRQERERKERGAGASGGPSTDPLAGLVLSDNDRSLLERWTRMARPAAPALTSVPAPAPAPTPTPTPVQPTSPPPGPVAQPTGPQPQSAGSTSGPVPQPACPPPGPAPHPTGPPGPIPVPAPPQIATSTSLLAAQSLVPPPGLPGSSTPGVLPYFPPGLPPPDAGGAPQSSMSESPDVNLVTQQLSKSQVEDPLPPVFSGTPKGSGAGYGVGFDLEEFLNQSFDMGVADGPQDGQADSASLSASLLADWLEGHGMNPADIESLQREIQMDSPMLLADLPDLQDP

[3] = galactose survival enhancers in mitochondrial complex I cybrids – cell-based, galactose medium, ATP luminescence, primary screen (AID 1645843); details: complex I mutant cybrid cells, 72 h, stronger effect = higher value;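 also: positive z means more ATP and so rescue of galactose-driven cybrid death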
[4] = growth inhibition, single agent or in combination, cell-based, chromothripsis tumors, cisplatin or BGB combos (AID 1671449; in the data active = inhibition above about 80%;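 also: cells exposed for 96 hours; 0% = vehicle DMSO and 100% = killing by high DMSO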); details: LFS_MB_P medulloblastoma cells
[5] = growth inhibition, single agent and combos, cell-based, chromothripsis tumors, cisplatin or BGB combos (AID 1671450; in the data active = inhibition above about 80%;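 also: cells exposed to compound for four days; 0% = vehicle DMSO and 100% = cell killing by high DMSO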); details: HDN33 neuroblastoma cells, stronger effect = higher value
[6] = growth inhibition, single agents and combos, ICB984, cell-based, cisplatin or BGB combos, synergistic combos for chromothripsis tumors (AID 1671451; call rule not given here;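 also: cells exposed for 96 hours before readout; 0% = vehicle DMSO and 100% = killing by high DMSO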); details: ICB984 medulloblastoma cells, drug combinations, stronger effect = higher value
[7] = growth inhibition, single agents and combos, LFS_MB_1R, cell-based, cisplatin or BGB combos, synergistic combos for chromothripsis tumors (AID 1671452; in the data active = inhibition above about 80%;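 also: cells exposed for 96 hours before readout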); details: LFS_MB_1R medulloblastoma cells, stronger effect = higher value
[8] = growth inhibition, single agents and combos, HTB85, cell-based, BGB or cisplatin IC20 combos, synergistic combos for chromothripsis tumors (AID 1671453; in the data active = inhibition above about 80%;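 also: cells exposed for 96 hours before readout; 0% = vehicle DMSO and 100% = high DMSO killing control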); details: HTB85 osteosarcoma cells, drug combinations, stronger effect = higher value
[9] = growth inhibition, single agents and combos, CRL2098, cell-based, BGB or cisplatin IC20 combos, synergistic combos for chromothripsis tumors (AID 1671454; in the data active = inhibition above about 80%;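 also: cells exposed for 96 h before readout; 0% = vehicle DMSO and 100% = killing by high DMSO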); details: CRL2098 osteosarcoma cells, drug combinations, stronger effect = higher value
[10] = growth inhibition, single agents and combos, HD-MB03, cell-based, BGB or cisplatin IC20 combos, synergistic combos for chromothripsis tumors (AID 1671455; in the data active = inhibition above about 83%;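 also: 0% = vehicle DMSO and 100% = high DMSO as cytotoxic control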); details: HD-MB03 medulloblastoma cells, stronger effect = higher value
[11] = growth inhibition, single agents and combos, UWB1.289, cell-based, BGB or cisplatin combos, synergistic combos for chromothripsis tumors (AID 1671456; in the data active = inhibition above about 80%;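 also: cells exposed to compound for four days; 0% = vehicle DMSO and 100% = killing by high DMSO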); details: UWB1.289 ovarian carcinoma cells, stronger effect = higher value
[12] = growth inhibition, single agents and combos, LFS_MB_2R, cell-based, cisplatin combos, synergistic combos for chromothripsis tumors (AID 1671457; in the data active = inhibition above about 80%;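 also: cells exposed to compound for four days before readout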); details: LFS_MB_2R medulloblastoma cells, stronger effect = higher value
[13] = growth inhibition, MDA-MB-436, cell-based, BGB or cisplatin combos, synergistic combos for chromothripsis tumors (AID 1671458; call rule not given here;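 also: cells exposed for 96 hours; 0% = vehicle DMSO and 100% = killing by high DMSO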); details: MDA-MB-436 breast carcinoma growth inhibition, drug combinations, stronger effect = higher value
[14] = UWB1.289_BRCA1 ovarian cancer growth, cell-based, BGB or cisplatin combinations (AID 1671459; in the data active = inhibition above about 80%); details: UWB1.289 BRCA1 ovarian carcinoma, drug combinations, stronger effect = higher value
[15] = drug combination toxicity in non-malignant astrocytes – cell-based, BGB or cisplatin IC20 combos, cytotoxicity control for chromothriptic childhood tumor combination screen (AID 1671460; in the data active = inhibition above about 80%;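 also: cells exposed to compounds for 96 hours before viability readout; 0% = vehicle and 100% = killing control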); details: Human astrocytes, viability inhibition, drug combinations, at 0.5 µM, stronger effect = higher value
[16] = BT084 cell growth, single and combined drugs, ICGC_MB145, cisplatin and BGB IC40 combos (AID 1671461; in the data active = inhibition above about 80%;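 also: cells exposed to drugs for 96 hours; 0% = vehicle DMSO and 100% = high DMSO full killing control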); details: BT084 medulloblastoma cells, drug combinations, stronger effect = higher value
[17] = RCMB18 cell growth, single agent and combined, cisplatin and BGB IC40 combos (AID 1671462; in the data active = inhibition above about 80%;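 also: cells exposed to compound for four days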); details: RCMB18 medulloblastoma cells, stronger effect = higher value
[18] = CRL1545 cell growth, single agent and combined, cisplatin and BGB IC20 combos (AID 1671464; in the data active = inhibition above about 80%;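 also: cells exposed to compound for 96 hours before readout; 0% = vehicle DMSO and 100% = high DMSO killing control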); details: CRL1545 osteosarcoma cells, stronger effect = higher value
[19] = measured here: combination with BGB IC40, at 0.05 µM
[20] = measured here: with BGB IC20 combination, at 0.5 µM
[21] = measured here: with cisplatin IC20 combination, at 0.5 µM
[22] = measured here: combination with cisplatin, at 0.5 µM
[23] = measured here: combination with cisplatin, at 5 µM

Structure (SMILES): CC(=O)OC/C=C(C)/C=C/C=C(C)/C=C/C1=C(C)CCCC1(C)C
- remaining NAD [1]: 10 nM (inactive)
- luciferase signal [2]: 96 AU (inactive)
- z-score [3]: -0.205 (inactive)

Structure (SMILES): C[n+]1ccccc1/C=N/O
- remaining NAD [1]: 10 nM (inactive)
- luciferase signal [2]: 84 AU (inactive)
- z-score [3]: 0.085 (inactive)

Structure (SMILES): Nc1ccc(O)c(C(=O)O)c1
- remaining NAD [1]: 10 nM (inactive)
- luciferase signal [2]: 48 AU (inactive)
- z-score [3]: 0.62 (inactive) and 0.46 (inactive)

Structure (SMILES): COCCc1ccc(OCC(O)CNC(C)C)cc1 (stereo unspecified)
- remaining NAD [1]: 10 nM (inactive)
- luciferase signal [2]: 40 AU (inactive)
- z-score [3]: 0.4 (inactive) and 0.695 (inactive)

Structure (SMILES): CCN1CCN(C(=O)N[C@@H](C(=O)N[C@@H]2C(=O)N3C(C(=O)O)=C(CSc4nnnn4C)CS[C@H]23)c2ccc(O)cc2)C(=O)C1=O
- remaining NAD [1]: 10 nM (inactive)
- luciferase signal [2]: 88 AU (inactive)
- z-score [3]: -0.045 (inactive)

Structure (SMILES): O=C(NC(Cc1cc(=O)[nH]c2ccccc12)C(=O)O)c1ccc(Cl)cc1 (stereo unspecified)
- remaining NAD [1]: 10 nM (inactive)
- luciferase signal [2]: 40 AU (inactive)
- z-score [3]: 0.47 (inactive)

Structure (SMILES): C[N+](C)(C)CCCCCC[N+](C)(C)C
- remaining NAD [1]: 10 nM (inactive)
- luciferase signal [2]: 52 AU (inactive)
- z-score [3]: 0.205 (inactive) and 0.235 (inactive)

Structure (SMILES): NNc1nncc2ccccc12
- remaining NAD [1]: 10 nM (inactive)
- luciferase signal [2]: 280 AU (active)
- z-score [3]: 0.12 (inactive)

Structure (SMILES): Cn1c(=O)c2c(ncn2C)n(C)c1=O
- remaining NAD [1]: 10 nM (inactive)
- luciferase signal [2]: 32 AU (inactive)
- z-score [3]: 0.3 (inactive)

Structure (SMILES): CCO/C([O-])=N/c1c[n+](N2CCOCC2)no1
- remaining NAD [1]: 10 nM (inactive)
- luciferase signal [2]: 56 AU (inactive)
- z-score [3]: 0.905 (inactive) and 0.425 (inactive)

Structure (SMILES): CCn1cc(C(=O)O)c(=O)c2cc3c(cc21)OCO3
- remaining NAD [1]: 10 nM (inactive)
- luciferase signal [2]: 88 AU (inactive)
- z-score [3]: 0.245 (inactive)
- inhibition ([4]; at 0.5 µM, stronger effect = higher value): -36.8% (inactive)
- inhibition ([4]; measured here: combination with BGB IC20, at 0.005 µM): -15.7%
- inhibition ([4]; measured here: combination with BGB IC40, at 0.005 µM): -20.3%
- inhibition [4, 19]: -2.68%
- inhibition ([4]; measured here: combination with cisplatin, at 0.5 µM, stronger effect = higher value): -50%
- inhibition ([4]; measured here: combination with cisplatin, at 5 µM, stronger effect = higher value): -47.2%
- inhibition ([5]; BGB combo, at 5 µM): -6.85%
- inhibition ([5]; at 0.5 µM): 11.7% (inactive)
- inhibition ([5]; cisplatin combo, at 5 µM): -11.4%
- inhibition [5, 20]: 31.7%
- inhibition [5, 21]: -3.7%
- inhibition ([5]; single agent, at 5 µM): 13.3%
- inhibition ([6]; BGB IC20 combo, at 0.005 µM): -17.2%
- inhibition ([6]; BGB IC40 combo, at 0.005 µM): 7.28%
- inhibition ([6]; BGB IC40 combo, at 0.05 µM): 6.59%
- inhibition ([6]; at 0.5 µM): -11.6% (inactive)
- inhibition ([6]; cisplatin combo, at 0.05 µM): 6.59%
- inhibition ([6]; cisplatin combo, at 0.5 µM): -23.1%
- inhibition ([6]; cisplatin combo, at 5 µM): 6.27%
- inhibition ([6]; measured here: 5 uM single agent, at 5 µM): -34.2%
- inhibition ([7]; at 0.5 µM): 0.84% (inactive)
- inhibition [7, 19]: -15.9%
- inhibition [7, 22]: -7.75%
- inhibition [7, 23]: -5.64%
- inhibition ([8]; at 0.5 µM): -2.07% (inactive)
- inhibition ([8]; measured here: with BGB IC20, at 0.5 µM): -19.1%
- inhibition ([8]; measured here: with BGB IC20, at 5 µM): -10.5%
- inhibition ([8]; measured here: with cisplatin IC20, at 0.5 µM): 12%
- inhibition ([8]; measured here: with cisplatin IC20, at 5 µM): 2.66%
- inhibition ([8]; single agent, at 5 µM): -16.7%
- inhibition ([9]; at 0.5 µM): -34.7% (inactive)
- inhibition ([9]; measured here: combination with BGB at IC20, at 0.5 µM): -42.4%
- inhibition ([9]; measured here: combination with cisplatin at IC20, at 0.5 µM): -29.3%
- inhibition ([10]; at 0.5 µM): 1.11% (inactive)
- inhibition ([10]; measured here: combo with BGB at IC20, at 0.5 µM): -0.045%
- inhibition ([10]; measured here: combo with cisplatin at IC20, at 0.5 µM): -3.84%
- inhibition ([11]; at 0.5 µM): 2.29% (inactive)
- inhibition ([11]; measured here: inhibition with BGB combination, at 0.05 µM): -2.14%
- inhibition ([11]; measured here: inhibition with cisplatin combination, at 0.05 µM): -6.63%
- inhibition ([12]; at 0.5 µM): -21.9% (inactive)
- inhibition [12, 22]: -20.2%
- inhibition [12, 23]: -21.2%
- inhibition ([13]; at 0.5 µM): -14.4% (inactive)
- inhibition ([13]; measured here: BGB combination, at 0.5 µM): -16.2%
- inhibition ([13]; measured here: BGB combination, at 5 µM): -18.6%
- inhibition ([13]; measured here: cisplatin combination, at 0.5 µM): -20.7%
- inhibition ([13]; measured here: cisplatin combination, at 5 µM): -20.6%
- inhibition ([14]; BGB combination, concentration series, at 5 µM): -2.14%
- inhibition ([14]; at 0.5 µM): 1.91% (inactive)
- inhibition ([14]; cisplatin combination, concentration series, at 5 µM): 15.4%
- inhibition [15]: -0.34% (inactive)
- inhibition ([15]; measured here: combo with BGB IC20): 2.16%
- inhibition ([15]; measured here: combo with cisplatin IC20): -8.86%
- inhibition ([16]; at 0.5 µM): -9.83% (inactive)
- inhibition ([16]; cisplatin combination, at 0.5 µM): 15.9%
- inhibition ([16]; cisplatin combination, at 5 µM): -11.8%
- inhibition ([16]; measured here: BGB IC40 combination 0.05 uM, at 0.05 µM): 27.5%
- inhibition ([16]; single agent, at 5 µM): -16.8%
- inhibition ([17]; at 0.5 µM): -3.66% (inactive)
- inhibition ([17]; cisplatin combo, at 5 µM): 2.43%
- inhibition ([17]; measured here: BGB IC40 combination, at 0.05 µM): -11.1%
- inhibition [17, 22]: 16.7%
- inhibition ([17]; single agent, at 5 µM): -9.78%
- inhibition ([18]; at 0.5 µM): -6.67% (inactive)
- inhibition [18, 20]: -7.74%
- inhibition [18, 21]: -6.13%
- inhibition ([18]; single agent, at 0.05 µM): 12.4%
- inhibition ([18]; single agent, at 5 µM): 12.2%

Structure (SMILES): CC(C)(Oc1ccc(Cl)cc1)C(=O)O
- remaining NAD [1]: 10 nM (inactive)
- luciferase signal [2]: 72 AU (inactive)
- z-score [3]: 0.98 (inactive)

Structure (SMILES): COC(=O)N/N=C/c1c[n+]([O-])c2ccccc2[n+]1[O-]
- remaining NAD [1]: 10 nM (inactive)
- luciferase signal [2]: 172 AU (inactive)
- z-score [3]: 0.34 (inactive)

Structure (SMILES): CC(C)NNC(=O)c1ccncc1
- remaining NAD [1]: 10 nM (inactive)
- luciferase signal [2]: 60 AU (inactive)
- z-score [3]: 0.54 (inactive) and 0.67 (inactive)

Structure (SMILES): C[N+](C)(C)CCOC(N)=O
- remaining NAD [1]: 12 nM (inactive)
- luciferase signal [2]: 72 AU (inactive)
- z-score [3]: 0.575 (inactive) and 0.535 (inactive)

Structure (SMILES): NC(N)=Nc1nc(CSCC/C(N)=N/S(N)(=O)=O)cs1
- remaining NAD [1]: 10 nM (inactive)
- luciferase signal [2]: 72 AU (inactive)
- z-score [3]: 0.125 (inactive) and 0.38 (inactive)

Source: PubChem BioAssay
